# According to PubChem BioAssay (NCI):
# Compounds without any hit were thinned out: in the full panel of roughly 83,000, 20% have a hit.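 The endpoint reported here, percent growth, reads 100 for growth as untreated, 0 for no net growth and -100 for all cells dead.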 Activity calls are given as the source filed them. The calls were made as follows: active = growth percent below 10; inactive = the rest.
# What was measured:
# Assay in all cases: NCI-60 one-dose screen, 48 h (100 = growth as untreated, 0 = no growth, -100 = all killed)
# Conditions in all cases: 10 µM unless noted
# [1] = system: NCI-H23 lung
# [2] = system: NCI-H226 lung
# [3] = system: NCI-H322M lung
# [4] = system: HOP-62 NSCLC
# [5] = system: NCI-H460 lung
# [6] = system: NCI-H522 lung
# [7] = system: A549/ATCC NSCLC
# [8] = system: 786-0 renal
# [9] = system: COLO 205 colon
# [10] = system: DU-145 prostate
# [11] = system: K-562 leukemia
# [12] = system: MALME-3M melanoma
# [13] = system: MDA-MB-231 breast
# [14] = system: RXF 393 renal
# [15] = system: SF-268 CNS
# [16] = system: SF-295 CNS
# [17] = system: SF-539 CNS
# [18] = system: UACC-257 melanoma
# [19] = system: M14 melanoma
Structure (SMILES),growth [1],growth [2],growth [3],growth [4],growth [5],growth [6],growth [7],growth [8],growth [9],growth [10],growth [11],growth [12],growth [13],growth [14],growth [15],growth [16],growth [17],growth [18],growth [19]
Cc1csc(N/N=C/c2ccncc2)n1,100% (inactive),95.9% (inactive),109% (inactive),99.1% (inactive),101% (inactive),72.9% (inactive),68.8% (inactive),88.4% (inactive),107% (inactive),108% (inactive),94.1% (inactive),117% (inactive),102% (inactive),99.5% (inactive),114% (inactive),108% (inactive),106% (inactive),78.1% (inactive),100% (inactive)
O/N=C1\c2ccccc2-c2ccc(Br)cc21,96.1% (inactive),103% (inactive),101% (inactive),113% (inactive),106% (inactive),95.8% (inactive),97.4% (inactive),98.6% (inactive),136% (inactive),110% (inactive),98.7% (inactive),103% (inactive),107% (inactive),116% (inactive),102% (inactive),99.2% (inactive),97.8% (inactive),106% (inactive),129% (inactive)
Oc1ccccc1-c1nnc(COc2ccc(Cl)cc2Cl)o1,57% (inactive),66.2% (inactive),52.6% (inactive),40.6% (inactive),28.3% (inactive),1.97% (active),54.5% (inactive),44.7% (inactive),67% (inactive),48.1% (inactive),44.5% (inactive),68.3% (inactive),48.2% (inactive),63.5% (inactive),8.59% (active),47.4% (inactive),52.1% (inactive),58.9% (inactive),42.5% (inactive)
CC1CCCN(CCCCOc2ccc(-c3ccc(C#N)cc3)cc2)C1 (centres undefined),82.6% (inactive),93.4% (inactive),99.9% (inactive),97.7% (inactive),99.1% (inactive),59.6% (inactive),60.2% (inactive),90.1% (inactive),75.1% (inactive),101% (inactive),62% (inactive),120% (inactive),84.6% (inactive),94.6% (inactive),92.5% (inactive),94.6% (inactive),98.4% (inactive),66.6% (inactive),83.2% (inactive)
O=C1CCCN1C1CCN2CCCc3cccc1c32 (centres undefined),105% (inactive),111% (inactive),114% (inactive),97% (inactive),110% (inactive),84.2% (inactive),107% (inactive),101% (inactive),110% (inactive),119% (inactive),109% (inactive),94.2% (inactive),101% (inactive),128% (inactive),112% (inactive),110% (inactive),101% (inactive),111% (inactive),100% (inactive)
CN1C(=O)C(C2=NNC(c3ccccc3C(=O)O)C2)C(=O)N(C)C1=O (centres undefined),106% (inactive),99.8% (inactive),87.8% (inactive),98.3% (inactive),106% (inactive),83.7% (inactive),98.6% (inactive),101% (inactive),108% (inactive),113% (inactive),94.1% (inactive),111% (inactive),109% (inactive),106% (inactive),98.8% (inactive),101% (inactive),108% (inactive),97.1% (inactive),103% (inactive)
CCN(CC)c1ccc2c(cc1=O)[C@@H](NC(C)=O)CCc1cc(OC)c(OC)c(OC)c1-2,49.5% (inactive),51% (inactive),30.9% (inactive),30.9% (inactive),3.44% (active),-38.8% (active),13.2% (inactive),15.6% (inactive),-62.8% (active),-10.2% (active),0.286% (active),99% (inactive),15.1% (inactive),58.8% (inactive),24.4% (inactive),11.3% (inactive),-3.76% (active),63.1% (inactive),-0.777% (active)
Nc1nc(NC2CC2)cc(-c2cccc(Cl)c2Cl)n1,71.7% (inactive),92.3% (inactive),101% (inactive),47.1% (inactive),27.6% (inactive),3.95% (active),32.6% (inactive),69.2% (inactive),44.1% (inactive),78.3% (inactive),18.9% (inactive),64.4% (inactive),66.8% (inactive),73.3% (inactive),67.6% (inactive),55.7% (inactive),55.7% (inactive),49.8% (inactive),18.3% (inactive)
Cc1ccccc1C1CC(=O)c2ccccc2C1C (centres undefined),100% (inactive),103% (inactive),114% (inactive),104% (inactive),108% (inactive),97.1% (inactive),89.9% (inactive),102% (inactive),104% (inactive),109% (inactive),97.3% (inactive),125% (inactive),105% (inactive),109% (inactive),101% (inactive),96.3% (inactive),93% (inactive),103% (inactive),90.6% (inactive)
O=C(O)c1cc2cc(OCc3ccccc3)ccc2[nH]1,103% (inactive),107% (inactive),99% (inactive),93.8% (inactive),98.4% (inactive),90.3% (inactive),90.9% (inactive),115% (inactive),93.7% (inactive),114% (inactive),112% (inactive),-20.3% (active),99.1% (inactive),111% (inactive),99.9% (inactive),108% (inactive),87.5% (inactive),48% (inactive),106% (inactive)
CCN1C(=O)N(CC)C2C1NC(=O)N2/N=C/C=C/c1ccccc1 (centres undefined),64.5% (inactive),74.9% (inactive),63.8% (inactive),41.3% (inactive),24.4% (inactive),2.08% (active),45.4% (inactive),33% (inactive),27.4% (inactive),68.1% (inactive),17% (inactive),50.6% (inactive),71.5% (inactive),32.3% (inactive),59.7% (inactive),34.9% (inactive),25% (inactive),35.8% (inactive),28.5% (inactive)
COc1cc(-c2nn(C(=O)NCCN3CCN(C)CC3)cc2-c2ccncc2)ccc1Cl,90.5% (inactive),27.1% (inactive),106% (inactive),41.6% (inactive),93.5% (inactive),75.3% (inactive),57% (inactive),59.3% (inactive),50.9% (inactive),87.2% (inactive),83.9% (inactive),77.8% (inactive),70.5% (inactive),42.3% (inactive),46.2% (inactive),88.2% (inactive),63.6% (inactive),86.2% (inactive),68.9% (inactive)
CC(C)(c1ccccc1)c1cc(O)c(C(C)(C)c2ccccc2)cc1O,38% (inactive),43.2% (inactive),59.7% (inactive),63% (inactive),21.9% (inactive),-2.05% (active),28.5% (inactive),30.5% (inactive),17% (inactive),63.3% (inactive),13% (inactive),48.5% (inactive),-1.39% (active),63.4% (inactive),38.7% (inactive),25% (inactive),50.4% (inactive),11.3% (inactive),11.9% (inactive)
COc1ccc(C(=O)OC2C(OC3C(O)COC(O[C@H]4C[C@H]5[C@@H]6CC=C7C[C@@H](O)CC[C@]7(C)[C@H]6CC[C@]5(C)[C@H]4[C@H](C)C(=O)CCC(C)C)C3OC(C)=O)OCC(O)C2O)cc1 (some centres undefined),2.95% (active),-14% (active),36.9% (inactive),-32.2% (active),-20.3% (active),-65.7% (active),-14.3% (active),-41.2% (active),-64.3% (active),28.5% (inactive),-50.3% (active),-12.7% (active),10.6% (inactive),-71.9% (active),-12.6% (active),-64.5% (active),-69.8% (active),-60.3% (active),-69.3% (active)
COc1ccc(-c2nn(C(=O)NCCN(C)C)cc2-c2ccncc2)cc1Cl,63.5% (inactive),46.4% (inactive),109% (inactive),16% (inactive),27.4% (inactive),28.2% (inactive),32.6% (inactive),34.8% (inactive),25.1% (inactive),77.6% (inactive),16.5% (inactive),53.8% (inactive),54.5% (inactive),44.6% (inactive),44.8% (inactive),24% (inactive),25.6% (inactive),64.4% (inactive),45.8% (inactive)
Cn1c(-c2ccccc2)cc(=O)n1-c1ccccc1,96% (inactive),102% (inactive),103% (inactive),108% (inactive),117% (inactive),107% (inactive),102% (inactive),107% (inactive),121% (inactive),120% (inactive),110% (inactive),113% (inactive),100% (inactive),115% (inactive),112% (inactive),122% (inactive),101% (inactive),97.4% (inactive),110% (inactive)
